# Rows were chosen to be rich in hits. Some 1.9% of all compounds tested hit in one or more screens of this group.
# NPSR antag = blocks cAMP signaling of the human neuropeptide S receptor. Q6W5P4. CHO-NPSR cells, cAMP TR-FRET, antagonist mode. Potency, µM (doses to about 38.3 µM), without a hit: at the highest dose activity change, negative = inhibition, most hits filed as inhibitors. 1% of 220,000 active; note: % is set by controls: 0 for no effect and ±100 for the full control effect; nearly all actives have a fitted effect of over 50% in size
# Target sequence (Q6W5P4 whole entry, looked up): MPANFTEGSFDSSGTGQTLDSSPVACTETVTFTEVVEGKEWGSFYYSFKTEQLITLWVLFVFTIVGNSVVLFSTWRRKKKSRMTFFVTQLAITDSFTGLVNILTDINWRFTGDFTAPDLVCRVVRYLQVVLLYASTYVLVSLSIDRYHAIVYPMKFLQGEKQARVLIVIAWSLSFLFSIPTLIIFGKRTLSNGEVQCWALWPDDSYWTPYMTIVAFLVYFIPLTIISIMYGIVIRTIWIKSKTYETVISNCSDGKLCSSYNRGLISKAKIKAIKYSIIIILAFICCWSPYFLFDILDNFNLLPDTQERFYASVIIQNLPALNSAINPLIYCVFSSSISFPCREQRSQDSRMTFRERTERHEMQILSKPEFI
# HttQ103 aggreg = reduces HttQ103-GFP aggregates in PC12 cells | PC12 HttQ103-GFP aggregates, Acumen cytometry, 40 h | Potency, µM (top dose mostly 46.1 µM), for inactives: at the highest dose activity change, negative = inhibition, most hits filed as inhibitors | 1.1% of 220,000 active; note: % is set by controls: 0 for no effect and ±100 for the full control effect; nearly all actives have a fitted effect of over 60% in size
#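 Using laser scanning cytometry, GFP-positive aggregates were counted after lysis of PC12 cells induced with 100 nM tebufenozide to express HTT exon 1 Q103–GFP. Compounds were tested in titration.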
# ERK EGF inh = inhibitors of EGF-stimulated ERK signaling pathway; HEK293-V1b, EGF-stimulated phospho-ERK AlphaScreen; Potency, µM (top dose mostly 11.5 µM), for the others: at the highest dose activity change, negative = inhibition, most hits filed as inhibitors; 0.41% of 130,000 active; AID 1454;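 note: plate controls were stimulated vehicle wells for no effect and unstimulated vehicle basal for full effect; nearly all actives have a fitted effect of over 55% in size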
#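 Homogeneous cell-based phospho-ERK assay: HEK293/V1b cells in 1% FBS, compound 30 min then EGF 5 min, AlphaScreen luminescence. Activity normalized between DMSO and 25 nM EGF controls; AC50 from Hill modelling.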
# IMPase Li inh = cell-permeable IMPase inhibitors with lithium potentiation; CHO-M1 cells, IP1 TR-FRET (IP-One), carbachol + lithium; Potency, µM (top dose mostly 59.4 µM), inactives show top-dose activity, negative = IMPase inhibition, actives largely listed as inhibitors; 0.35% of 210,000 active; AID 1457;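 note: IP1 builds up when IMPase is blocked and the TR-FRET signal falls; plate controls were basal vehicle for no effect and high inhibitor control for full effect; nearly all actives have a fitted effect of over 50% in size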
#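 Lithium-sensitised IP1 accumulation assay; M1-expressing CHO cells treated 30 min at 37C with compound. Competitive antibody detection by time-resolved FRET followed a 10 min room-temperature lysis step.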
# HTT cytoprotect = protects HTT-Q103 PC12 cells, measured by ATP; PC12 HTT-Q103 induced, cytoprotection, ATP luminescence, 40 h; Potency, µM (top dose mostly 56.4 µM), inactives show cytoprotection (ATP increase), usual class: activators; 0.14% of 230,000 active; AID 1471; note: % of control where 0% means no effect; nearly all actives have a fitted effect of over 45% in size
#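 Compounds were screened for protection of PC12 cells against cell death after tebufenozide induction (100 nM final) of mutant Huntingtin exon 1 (Q103) fused to GFP.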
# Active calls of the source: *; u = inconclusive; x = not tested or not shown; [ ] = dose if it differs, or a comment. Calls come from the whole dose curve; as a rule, active = well fitted curve in the direction sought with a large enough effect; inconclusive = small, poorly fitted or top-dose-only effect, or another doubt; inactive = no such curve, though single readings can be large; an effect the other way counts as inactive or inconclusive. Potency is the fitted concentration of half-maximal effect.
SMILES,NPSR antag,HttQ103 aggreg,ERK EGF inh,IMPase Li inh,HTT cytoprotect
COC(=O)N/N=C(\C)c1ccc2ccccc2c1OC(F)F,6%,u,10%,-3%,0.79µM*
S=c1[nH]c2ccccc2s1,x,x,-1%,5%,35%
c1ccc(Nc2nc(NCC3CCCO3)c3ccccc3n2)cc1 (centres undefined),-47%,u,7%,35%,-23%
CSc1nc(-c2ccco2)cc(-c2ccccc2)c1C#N,-4%[46.1 µM],9%,x,-10%[38.3 µM],-25%[0.074 µM]
O=C(/C=C/c1ccc(N2CCCCC2)c([N+](=O)[O-])c1)c1ccc(O)cc1,-42%,18µM*,u,23%,-5%[10 µM]
Cc1ccc2nc(NC(=O)CN3CCOCC3)sc2c1,-2%[46.1 µM],3.2µM*,x,5%[38.3 µM],-23%
Cc1cnc(C(=O)Nc2cccc3cccnc23)cn1,-11%[46.1 µM],0.89µM*,x,-1%[38.3 µM],-75%
CN(C)CCCN(C(=O)c1ccc2c(c1)CCCC2)c1nc2ccc(Cl)cc2s1,u,-23%,20µM*,25%,-10%[10 µM]
Cc1nnc(NC(=O)c2cccc(S(=O)(=O)N3CCc4ccccc43)c2)s1,1.6µM*,u,x,23%[38.3 µM],3%
O=C(CSc1nnc(-c2ccco2)n1Cc1ccccc1)OC1CCCCC1,-25%[46.1 µM],32µM*,x,1%[38.3 µM],13%
O=C(NNC(=O)c1ccc2ccccc2c1O)c1ccccc1Cl,-7%[46.1 µM],32µM*,x,23%[38.3 µM],11%[10 µM]
CCCn1c(NC(=O)c2ccccc2)nc2ccccc21,-11%[46.1 µM],-18%,x,9%[38.3 µM],15%
COc1ccccc1C(=O)Nc1nnc(-c2ccc(F)cc2)o1,-4%[46.1 µM],7%,x,5%[38.3 µM],-23%
N.N.N.N.N.N.N.N.N.N.N.N.N.N.O.O.[Ru].[Ru].[Ru],x,x,x,x,-34%[1.9 µM]
COc1ncc2nc(-c3cccs3)c(=O)n(Cc3ccc(F)cc3)c2n1,x,x,x,u,-46%
COc1cccc(-c2ccc3ncnc(NCc4cccs4)c3c2)c1,x,x,28µM*,26%,-37%
COC(=O)C1=C(C(=O)OC)[C@@H]2N(Cc3ccccc3)c3ccccc3[C@@]23C[C@@H](C(=O)OC)N(S(=O)(=O)c2cccs2)C3=N1,x,x,x,2%,-12%[10 µM]
Cc1ccc(N(C(=O)CNC(=O)c2ccco2)C(C(=O)NC2CCCC2)c2cccnc2)cc1C (centres undefined),-10%[46.1 µM],16%,x,-6%[38.3 µM],5%
COc1cccc(Nc2nc3ccccc3nc2NS(=O)(=O)c2cccs2)c1,-23%[46.1 µM],14µM*,x,7%[38.3 µM],-77%
CCN1CCC[C@@H]1CNC(=O)c1c(O)c(Cl)cc(Cl)c1OC,x,x,x,x,9%[1.9 µM]
CC#CCN1c2ccccc2[C@]23C[C@@H](C(=O)OC)N(C(=O)c4cccs4)C2=NC(C(=O)OC)=C(C(=O)OC)[C@H]13,x,x,x,-6%,13%[10 µM]
COc1cc(/C=C/c2ccccc2)oc(=O)c1,x,x,x,18%,-53%
O=S(=O)(CCC(F)=C(F)F)c1nnnn1C1CCCCC1,x,x,-9%,0%,4µM*
CC1(OC(=O)C2CCCC2)C(=O)C=C2C=C(c3ccsc3)N(c3cccc(C#N)c3)C=C2C1=O (centres undefined),x,x,x,1%,-23%[10 µM]
CCOC(=O)CCS(=O)(=O)c1nc(-c2ccccc2)cc(C(F)(F)F)n1,7.9µM*,24%,x,50%[38.3 µM],1%[0.074 µM]
SMILES,NPSR antag,HttQ103 aggreg,ERK EGF inh,IMPase Li inh,HTT cytoprotect
O=C(OCn1ncc(Br)c(Br)c1=O)c1c(F)cccc1F,2.5µM*,u,x,8.9µM*,-126%
O=C(c1ccccc1)N1CCC(c2nc(-c3ccc(S(=O)(=O)NCC4CCCO4)cc3)no2)CC1 (centres undefined),2%[46.1 µM],6.3µM*,x,9%[38.3 µM],-5%
Nc1ncnc2c1nc(Sc1ccc(Cl)cc1)n2[C@@H]1O[C@H]2COP(=O)(O)O[C@@H]2[C@H]1O,x,x,x,x,-17%[1.9 µM]
CCOC(=O)c1sc2nc(N3CCOCC3)c3c(c2c1N)CCN(C)C3,-1%[46.1 µM],x,x,7%[38.3 µM],0.63µM*
C=CC[C@@H]1C=C[C@H](O/N=C\[C@@H](C)[C@H](OCc2ccccc2)C(C)C)[C@H](CO)O1,x,x,x,x,-14%[10 µM]
C=C(C)C(O)/C=C/c1ccc(OC)cc1 (centres undefined),x,x,x,x,1%[10 µM]
Cn1c(=O)c2c(nc(NCc3ccco3)n2CCc2ccccc2)n(C)c1=O,-8%[46.1 µM],13µM*,x,5%[38.3 µM],-21%
c1ccc(CCNc2nc3ccccc3n3nnnc23)cc1,u,-9%,x,3.5µM*,-22%
S=c1[nH]nc(-c2cccc(Cl)c2)n1Cc1ccccc1,-8%,u,6%,-5%,16%[10 µM]
Cc1nc(NC(=O)COC(=O)c2ccc(S(=O)(=O)N3CCc4ccccc4C3)cc2)c(Cl)cc1Cl,-11%,6%[9.22 µM],-7%,10µM*,-17%
Cc1cccc(-n2c(SCC(=O)N3CC(=O)Nc4ccccc43)nc3ccccc3c2=O)c1C,-11%,u,5%,11%,0.89µM*
CN(C)S(=O)(=O)c1ccc(C(=O)Nc2nnc(-c3cccs3)o2)cc1,-21%,u,5%,0%,28%[10 µM]
NC(N)=NC[C@@H]1CCCCCCN1,x,x,x,-2%,-11%[10 µM]
COc1ccccc1C(=O)/C=C/c1ccc(N2CCCCC2)c([N+](=O)[O-])c1,u,u,16µM*,4%,11%[10 µM]
CCN1CCCC1Cn1c(-c2ccccc2)nc2c(NCCOC)nc(C)nc21 (centres undefined),x,x,3%,3%,9%
C/C(=N\NC(=O)C(C)Oc1ccc([N+](=O)[O-])cc1)c1ccccn1 (centres undefined),-20%[46.1 µM],10µM*,x,13%[38.3 µM],-71%
Cc1ccc(S(=O)(=O)NC(=O)NC2CCCCCCC2)cc1,x,25%,x,x,16%
CCCNC(=O)Cn1c(=O)/c(=C\c2ccc(-c3ccc([N+](=O)[O-])cc3)o2)s/c1=C\C(=O)C(C)(C)C,-8%,14µM*,-8%,-20%,20%[10 µM]
O=C(NCCN1CCOCC1)c1cc(-c2ccc(O)cc2)on1,x,x,x,x,-29%
N#Cc1c(-c2ccc(Br)cc2)cc(-c2cccnc2)nc1N,6%,-8%,-7%,22µM*,-13%[10 µM]
O=C(c1ccc(Cl)nc1)N1CCc2ccccc2C1,-1%[46.1 µM],-14%,x,13%[38.3 µM],6%[10 µM]
CC(C)c1ccc2c(c1)CC[C@@H]1[C@@](C)(CN)CCC[C@@]21C,x,x,x,x,-81%

# Source: PubChem (National Center for Advancing Translational Sciences (NCATS))
